# Reference: PubChem BioAssay
# Activity calls are given as the source filed them. The rule behind the calls is not given here.
# Target: Pantothenate synthetase (Mycobacterium tuberculosis (strain ATCC 25618 / H37Rv)) (UniProt P9WIL5)
# Experiment: Coupled enzyme confirmation of inhibitors against recombinant Mtb PanC (AID 375);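 note: 0% = full reaction with vehicle and 100% = no enzyme background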
# Details: coupled enzyme assay; at 10 µM, active compounds read high
# Sequence of Pantothenate synthetase (Mycobacterium tuberculosis (strain ATCC 25618 / H37Rv)) (P9WIL5 whole entry, looked up): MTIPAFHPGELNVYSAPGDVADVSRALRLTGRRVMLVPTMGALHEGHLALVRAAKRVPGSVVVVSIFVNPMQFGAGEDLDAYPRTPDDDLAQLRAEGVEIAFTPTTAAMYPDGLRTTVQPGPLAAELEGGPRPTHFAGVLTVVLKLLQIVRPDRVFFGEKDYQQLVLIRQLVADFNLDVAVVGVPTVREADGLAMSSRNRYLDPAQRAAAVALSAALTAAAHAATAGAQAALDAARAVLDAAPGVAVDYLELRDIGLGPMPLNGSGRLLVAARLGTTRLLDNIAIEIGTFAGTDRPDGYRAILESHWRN
row,SMILES,inhibition
1,CCNc1ccc2c(Cl)cc(=O)oc2c1,5% (inactive)
2,Cc1ccc(Cn2c(SCCN3CCCCC3)nc3c2c(=O)[nH]c(=O)n3C)cc1,2% (inactive)
3,CCOC(=O)c1c(C)[nH]c(C(=O)Cn2c(=O)c3c(ncn3CC)n(Cc3ccccc3)c2=O)c1C,3% (inactive)
4,CC(C)Cn1c2c(c(O)c(C(=O)Nc3ncccc3O)c1=O)CCCC2,0% (inactive)
5,Cc1noc(/C=C/N(C)C)c1S(=O)(=O)N1CCCC(C(=O)N2CCCCC2)C1 (stereo not given),7% (inactive)
6,CC1=C(C(=O)Nc2ccccc2)C(c2ccco2)C(C#N)=C(SCC(=O)Nc2cccc(C)c2C)N1 (stereo not given),1% (inactive)
7,CCN(CC)S(=O)(=O)c1ccc2[nH]cc(C(=O)NCCC3=CCCCC3)c(=O)c2c1,0% (inactive)
8,Nc1nc(SCCOc2ccccc2)n[nH]1,0% (inactive)
9,CCc1cc(=O)oc2c(CN3CCN(C)CC3)c(O)c(Cl)cc12,5% (inactive)
10,CCOCCCNC(=O)C1CCN(S(=O)(=O)c2c(C)noc2/C=C\c2ccc(OC)cc2)CC1,8% (inactive)
11,C[C@@H]1C[C@H]2[C@@H]3CCC4=CC(=O)C=C[C@]4(C)[C@@]3(F)[C@@H](O)C[C@]2(C)[C@H]1C(=O)CO,1% (inactive)
12,CCN(CC)S(=O)(=O)N1CCC(C(=O)NCC2COc3ccccc3O2)CC1 (stereo not given),1% (inactive)
13,COc1cccc(-c2nnc3sc(-c4ccc(C)cc4)nn23)c1,0% (inactive)
14,O=S(=O)(c1ccc(-c2csc(-c3cccnc3)n2)cc1)N1CCCCC1,5% (inactive)
15,CO[C@@]1(NC(=O)CSCC#N)C(=O)N2C(C(=O)O)=C(CSc3nnnn3C)CS[C@@H]21,0% (inactive)
16,Cc1cc(NS(=O)(=O)c2ccc(NC(=O)COc3ccccc3C(C)C)cc2)no1,0% (inactive)
17,C=CCNC(=O)CNS(=O)(=O)c1ccc(F)cc1,2% (inactive)
18,CC(N)C12CC3CC(C1)CC(C(C)N)(C3)C2 (stereo not given),0% (inactive)
19,COc1cc(C2c3c(oc4ccccc4c3=O)C(=O)N2c2ccc(C)cn2)ccc1O (stereo not given),0% (inactive)
20,Cc1ccc2oc(C(=O)Nc3c(C)n(C)n(-c4ccccc4)c3=O)c(C)c2c1,0% (inactive)

row,SMILES,inhibition
1,CCCc1cc(=O)[nH]c(/N=C(\N)Nc2ccccc2)n1,6% (inactive)
2,Cc1onc(-c2ccccc2Cl)c1C(=O)Nc1cnn(Cc2ccccc2)c1,0% (inactive)
3,CCS(=O)(=O)N1CCC(C(=O)NC2CCCCC2)CC1,0% (inactive)
4,COc1ccc(C(C)=O)c(OC(=O)c2ccc(OC)c(OC)c2)c1,0% (inactive)
5,CC1(C)C2CCC1(C)C(OC(=O)CSc1nc(N)cc(=O)[nH]1)C2 (stereo not given),0% (inactive)
6,COc1cccc(CC(=O)Nn2c(C)nc3ccccc3c2=O)c1,2% (inactive)
7,CCOC(=O)CS(=O)(=O)c1nc(-c2ccccc2)cc(C(F)(F)F)n1,3% (inactive)
8,O=C(Nc1nc2c(s1)CCc1ccccc1-2)c1cccs1,8% (inactive)
9,Cc1ccc(S(=O)(=O)c2cc3c(=O)n4ccccc4nc3n(CC3CCCO3)c2=N)cc1C (stereo not given),0% (inactive)
10,CC(O)Cn1cnc2c1c(=O)n(C)c(=O)n2C (stereo not given),2% (inactive)
11,COc1cc(/C=C/C(=O)CC(=O)/C=C/c2ccc(O)c(OC)c2)ccc1O,10% (inactive)
12,Cc1nnc(NC2CCCCC2)[nH]c1=O,3% (inactive)
13,O=C(CSc1nnc(-c2ccco2)n1-c1ccccc1)N1CCN(C(=O)c2ccco2)CC1,0% (inactive)
14,COCCCNC(=O)CCn1c(=O)c2ccccc2n(CC(=O)Nc2ccc(C)cc2C)c1=O,0% (inactive)
15,CCOC(=O)CN(C)Cc1c[nH]c2ccccc12,14% (inactive)
16,COc1ccccc1-c1cn[nH]c(=S)n1,11% (inactive)
17,Cn1c(=O)c2c(nc(NCC3CCCO3)n2C)n(C)c1=O (stereo not given),0% (inactive)
18,CCc1cc(=O)oc2cc(OC(C)=O)cc(OC(C)=O)c12,0% (inactive)
19,O=C1CC(Cc2ccccc2)C(=O)N1CCCn1ccnc1 (stereo not given),0% (inactive)
20,COc1cccc(NC(=O)C2CCCN2C(=O)Nc2cccc(F)c2)c1 (stereo not given),0% (inactive)
